Data reported in paper PMC5700166.

biological target: T1, GST-Dm-Relish (Drosophila melanogaster, UniProt Q94527 99-473); assay: protein-binding microarray (PBM); PBM: ~300 nM protein, 6 mM HEPES pH 7.8, 80 mM KCl, 0.5 mM EDTA, 0.5 mM EGTA, 6% glycerol, 35 ng/ul poly-dIdC, 1% milk, 1 h, room temperature; Ap Aiptasia and Nv Nematostella (sea anemones) / Co Capsaspora / Aq Amphimedon (sponge) / Dm Drosophila / Hu human; RHD is the Rel homology domain; high values mean tight binding; settings: dsDNA, one strand shown
T1 sequence: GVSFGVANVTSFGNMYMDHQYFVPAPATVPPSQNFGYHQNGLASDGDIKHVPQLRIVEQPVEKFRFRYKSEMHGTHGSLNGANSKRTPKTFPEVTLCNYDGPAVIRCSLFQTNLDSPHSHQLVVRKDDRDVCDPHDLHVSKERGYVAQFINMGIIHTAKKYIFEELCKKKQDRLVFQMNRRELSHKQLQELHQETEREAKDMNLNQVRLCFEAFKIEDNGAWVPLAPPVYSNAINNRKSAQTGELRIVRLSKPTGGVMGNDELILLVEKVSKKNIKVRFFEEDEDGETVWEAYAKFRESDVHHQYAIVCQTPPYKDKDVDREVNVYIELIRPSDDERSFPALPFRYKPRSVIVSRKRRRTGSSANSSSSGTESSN

Compared with “CCGATTAACATCAAGGGCTTCCCTGATGTTAATCGGGTCTTGATTCGCTTGACGCTGCTG”, “CCGATTAACATCAATATTTCCCATGATGTTAATCGGGTCTTGATTCGCTTGACGCTGCTG” is lower in binding signal: 7.18 z-score for the first, 1.61 z-score for the second.

Compared with “CCGATTAACATCAAAAACACCCCTGATGTTAATCGGGTCTTGATTCGCTTGACGCTGCTG”, “CCGATTAACATCAGAGAAGTCCCTGATGTTAATCGGGTCTTGATTCGCTTGACGCTGCTG” is lower in binding signal: 5.77 z-score for the first, 4.44 z-score for the second.

First: CCGATTAACATCAAAATAATCCCTGATGTTAATCGGGTCTTGATTCGCTTGACGCTGCTG
Second: CCGATTAACATCAGGATAATCCCTGATGTTAATCGGGTCTTGATTCGCTTGACGCTGCTG
The binding signal of the first is higher: 4.15 z-score for the first, 2.88 z-score for the second.

Going from “CCGATTAACATCAGGAGAATCCCTGATGTTAATCGGGTCTTGATTCGCTTGACGCTGCTG” to “CCGATTAACATCAGGGGAAGGGATGATGTTAATCGGGTCTTGATTCGCTTGACGCTGCTG”, the binding signal falls from 4.39 z-score to 1.68 z-score.

Going from “CCGATTAACATCAGGGACCGCCCTGATGTTAATCGGGTCTTGATTCGCTTGACGCTGCTG” to “CCGATTAACATCAGGAAGACCCCTGATGTTAATCGGGTCTTGATTCGCTTGACGCTGCTG”, the binding signal rises from 1.91 z-score to 3.8 z-score.

Going from “CCGATTAACATCAGGGATCCCCATGATGTTAATCGGGTCTTGATTCGCTTGACGCTGCTG” to “CCGATTAACATCACACCACCCCCTGATGTTAATCGGGTCTTGATTCGCTTGACGCTGCTG”, the binding signal falls from 9.65 z-score to 2.4 z-score.

First: CCGATTAACATCAAGGGTTTTCCTGATGTTAATCGGGTCTTGATTCGCTTGACGCTGCTG
Second: CCGATTAACATCAGGGACAGCCCTGATGTTAATCGGGTCTTGATTCGCTTGACGCTGCTG
The binding signal of the first is higher: 4.7 z-score for the first, 2.23 z-score for the second.

Going from “CCGATTAACATCACGAGTTTCCCTGATGTTAATCGGGTCTTGATTCGCTTGACGCTGCTG” to “CCGATTAACATCAGGAGTTTACCTGATGTTAATCGGGTCTTGATTCGCTTGACGCTGCTG”, the binding signal rises from 1.16 z-score to 3.24 z-score.

First: CCGATTAACATCAGGGATTTACCTGATGTTAATCGGGTCTTGATTCGCTTGACGCTGCTG
Second: CCGATTAACATCAGGCCACCCCCTGATGTTAATCGGGTCTTGATTCGCTTGACGCTGCTG
The binding signal of the first is higher: 9.23 z-score for the first, 5.42 z-score for the second.

Compared with “CCGATTAACATCACGGGACTTCCTGATGTTAATCGGGTCTTGATTCGCTTGACGCTGCTG”, “CCGATTAACATCAGGGTTTTCCATGATGTTAATCGGGTCTTGATTCGCTTGACGCTGCTG” is lower in binding signal: 7.87 z-score for the first, 5.27 z-score for the second.

Compared with “CCGATTAACATCAGGGCTTTACCTGATGTTAATCGGGTCTTGATTCGCTTGACGCTGCTG”, “CCGATTAACATCAAGGGCATTCCTGATGTTAATCGGGTCTTGATTCGCTTGACGCTGCTG” is lower in binding signal: 5.69 z-score for the first, 2.4 z-score for the second.

Compared with “CCGATTAACATCAGGGCGTCCCCTGATGTTAATCGGGTCTTGATTCGCTTGACGCTGCTG”, “CCGATTAACATCAGGGGTTTACCTGATGTTAATCGGGTCTTGATTCGCTTGACGCTGCTG” is higher in binding signal: 8.13 z-score for the first, 9.7 z-score for the second.

Going from “CCGATTAACATCAACCCCCGGCTTGATGTTAATCGGGTCTTGATTCGCTTGACGCTGCTG” to “CCGATTAACATCAATGGGATTCCTGATGTTAATCGGGTCTTGATTCGCTTGACGCTGCTG”, the binding signal rises from 4.35 z-score to 7.4 z-score.

Going from “CCGATTAACATCAGGAATCACCCTGATGTTAATCGGGTCTTGATTCGCTTGACGCTGCTG” to “CCGATTAACATCAGGAACATCCCTGATGTTAATCGGGTCTTGATTCGCTTGACGCTGCTG”, the binding signal falls from 7.17 z-score to 1.9 z-score.

Going from “CCGATTAACATCACGGGACATACTGATGTTAATCGGGTCTTGATTCGCTTGACGCTGCTG” to “CCGATTAACATCACGGAAGTCCCTGATGTTAATCGGGTCTTGATTCGCTTGACGCTGCTG”, the binding signal rises from 1.8 z-score to 6.53 z-score.

Compared with “CCGATTAACATCAAAAAAATACCTGATGTTAATCGGGTCTTGATTCGCTTGACGCTGCTG”, “CCGATTAACATCAAGCAATTCCCTGATGTTAATCGGGTCTTGATTCGCTTGACGCTGCTG” is lower in binding signal: 5.83 z-score for the first, 1.23 z-score for the second.

First: CCGATTAACATCAGGCGTCCCCCTGATGTTAATCGGGTCTTGATTCGCTTGACGCTGCTG
Second: CCGATTAACATCACGGAAAACCCTGATGTTAATCGGGTCTTGATTCGCTTGACGCTGCTG
The binding signal of the first is higher: 3.92 z-score for the first, 3.69 z-score for the second.

First: CCGATTAACATCAGGGAACTACATGATGTTAATCGGGTCTTGATTCGCTTGACGCTGCTG
Second: CCGATTAACATCAGGCGAGTCCCTGATGTTAATCGGGTCTTGATTCGCTTGACGCTGCTG
The binding signal of the first is higher: 8.31 z-score for the first, 1.72 z-score for the second.

First: CCGATTAACATCAGGGGATCCCATGATGTTAATCGGGTCTTGATTCGCTTGACGCTGCTG
Second: CCGATTAACATCAGGAAAAACCCTGATGTTAATCGGGTCTTGATTCGCTTGACGCTGCTG
The binding signal of the first is higher: 10 z-score for the first, 6.52 z-score for the second.

For “CCGATTAACATCAGGGGGTCTACTGATGTTAATCGGGTCTTGATTCGCTTGACGCTGCTG”, the binding signal was 7.11 z-score.
